{
  "source": "PubChem BioAssay",
  "note": "Measured potencies and affinities stand elsewhere. Values without a mark were called inactive.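 The calls were made as follows: active = a fitted half-maximal concentration no higher than twice the top valid tested dose, with signal falling as cells die; inconclusive = flat curve between -70% and -30%, or poor fit; inactive = the rest, including signal rising instead of falling.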",
  "data": [
    {"experiment": "viability loss in HeLa cells – cell-based, ATP luminescence, cherry-pick samples, cytotoxicity control, dose response (AID 687004);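 also: 0% = neutral control median and -100% = staurosporine 10 µM control median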", "conditions": "ATP luminescence (CellTiter-Glo), 48 h; series mostly up to 26 µM; activity change, negative = cytotoxicity: at the top concentration", "values": [
      {"smiles": "CC(C)Sc1nc2ncnc(N)c2[nH]1", "activity change, negative = cytotoxicity": "9.42%"},
      {"smiles": "C[C@@H]1CCCCO[C@H](CN(C)Cc2ccccc2)[C@H](C)CN([C@@H](C)CO)C(=O)c2cc(NS(=O)(=O)c3cccs3)ccc2O1", "activity change, negative = cytotoxicity": "6.29%"},
      {"smiles": "CC(C)NC(=O)Nc1ccc2c(c1)C(=O)N([C@@H](C)CO)C[C@@H](C)[C@@H](CN(C)C(=O)NC1CCCCC1)OCCCC[C@H](C)O2", "activity change, negative = cytotoxicity": "11.5% [at 23.5 µM]"},
      {"smiles": "CN1c2ccc(-c3ccc(F)cc3)cc2[C@@H]2[C@@H](CCN2C(=O)C2CCOCC2)[C@@H]1CO", "activity change, negative = cytotoxicity": "11.7%"},
      {"smiles": "Cc1cccc(OCC(=O)NCc2ccc(F)cc2)c1", "activity change, negative = cytotoxicity": "16.1%"},
      {"smiles": "CNC[C@@H]1Oc2ccc(NS(=O)(=O)c3ccc(Cl)cc3)cc2C(=O)N([C@H](C)CO)C[C@H]1C", "activity change, negative = cytotoxicity": "22.6%"},
      {"smiles": "CC(=O)N[C@H]1CC[C@H](CCNC(=O)C2CCC2)O[C@@H]1CO", "activity change, negative = cytotoxicity": "10.9%"},
      {"smiles": "Cc1ccccc1NC(=O)C1CCC(=O)N1", "note": "(stereo not given)", "activity change, negative = cytotoxicity": "0.738%"},
      {"smiles": "CCC(=O)N1[C@H](CO)[C@@H](c2ccc(-c3cccnc3)cc2)[C@@H]1CN(C)C(C)=O", "activity change, negative = cytotoxicity": "11.6% [at 23.5 µM]"},
      {"smiles": "Cc1cc(C)c(NC(=O)CN(C2CCCCC2)C2CCCCC2)c(C)c1", "activity change, negative = cytotoxicity": "7.88%"},
      {"smiles": "CCNC(=O)C[C@H]1CC[C@@H](NC(=O)NC2CCCCC2)[C@H](CO)O1", "activity change, negative = cytotoxicity": "7.04%"},
      {"smiles": "C[C@H]1CN([C@@H](C)CO)C(=O)Cc2cc(NS(=O)(=O)c3cn(C)cn3)ccc2O[C@@H]1CN(C)Cc1ccc(Oc2ccccc2)cc1", "activity change, negative = cytotoxicity": "20.1%"},
      {"smiles": "CCOc1cc(CNC)ccc1OCC(=O)NC(C)(C)C", "activity change, negative = cytotoxicity": "15.6%"},
      {"smiles": "O=C(CSc1ncnc2c1cnn2-c1ccccc1)NCC1CCCO1", "note": "(stereo not given)", "activity change, negative = cytotoxicity": "3.14%"},
      {"smiles": "COc1ccc(C2CC(c3cccs3)=NN2C(=O)c2ccco2)cc1OC", "note": "(stereo not given)", "activity change, negative = cytotoxicity": "3.51%"}
    ]}
  ]
}
